Measured values reported in PubChem BioAssay (NCATS).
Inconclusive results are not listed. Values without a mark were called inactive. The source made the active and inactive calls. Calls follow the shape of the dose curve; as a rule, active = well fitted inhibition curve with a large enough effect; inconclusive = small, poorly fitted or top-dose-only effect; inactive = no such curve, though single readings can be large or run the other way. Residues, ends and D or L forms follow the SMILES beside them. *: point of attachment. Cbz = O=C(OCc1ccccc1)*

test system: Zika virus NS2B-NS3 protease (unlinked); assay: Optimization of GU AMC qHTS for Zika virus inhibitors: Unlinked NS2B-NS3 protease assay (AID 1347151); settings: recombinant ZIKV NS2B-NS3 protease, fluorogenic AMC substrate; series mostly up to 52.5 µM; activity change, negative = inhibition: at the top concentration; also: nearly all actives have a fitted effect of over 80% in size;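 as to activity change, negative = inhibition: 0% = no-inhibitor control and -100% = no-enzyme control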
From the text: Avindra Nath, Ph.D., National Institute of Neurological Disorders and Stroke (NINDS), Bethesda, MD
Radhakrishnan Padmanabhan, Ph.D., Georgetown University (GU), Washington D.C.
Zika Virus causes congenital defects, including microcephaly and is associated with Guillain-Barre syndrome, eningoencephalitis and myelitis in infected adult. […] Using a target-based approach, we hope to establish a screening paradigm to uncover novel, cell-active NS2B-NS3 protease (Zika Virus) specific inhibitors from NCATS' collection of small molecules using qHTS.
Early Translation Branch (ETB)
National Center for Advancing Translational Sciences (NCATS), Rockville, MD
National Institute of Health (NIH), Bethesda, Maryland
Padmanabhan lab provided the NS2B hydrophilic domain and NS3 protease domain in a noncovalent complex used for the unlinked assay. Control compound aprotinin is obtained from Thermo Scientific (#78432; Waltham, Massachusetts). NS2B-NS3 AMC substrate (Bz-Nle-Lys-Arg-Arg-AMC; Nle-KRR-AMC) purchased from Bachem (#I-1995; Torrance, CA). Ac-VKTGKR-AMC purchased from Genscript or Bachem, Ac-FAAGKR-AMC purchased from Genscript, Ac-GLVKRR-AMC purchased from Genscript, Ac-LKKR-AMC purchased from Genscript.
GU AMC unlinked NS2B-NS3 protease qHTS protocol:
Briefly, 3 microL of Zika virus unlinked NS2B-NS3 protease (25 nM for linked final concentration), in assay buffer (10 mM Tris-HCl pH 8.0 with 0.01% Tween 20) was dispensed into a 1,536-well solid-bottom black plate (Greiner Bio One, Monroe, NC). Twenty-three nL of compounds (final concentration range 7.28 nM to 114 microM) or control Aprotinin (final concentration range 3.47 nM to 114 microM) were transferred via Wako Pin-tool (Wako Automation, Richmond, VA). […] Plates were then read immediately on a ViewLux High-throughput CCD imager (PerkinElmer, Waltham, MA) equipped with standard UV fluorescence optics (340(30) nm excitation, 450(20) nm emission) then incubated (room temperature, protected from light) for 15 minutes (~20% conversion). The change in fluorescence intensity over the 15-minute reaction period was normalized against no-inhibitor and no-enzyme controls and the resulting percent inhibition data were fitted to a 4-parameter Hill equation. Aprotinin was used as the intraplate control.
Potency is read from the fitted curve at half-maximal effect.

Row | SMILES | activity change, negative = inhibition | Potency
1 | OC[C@H]1NC[C@@H](O)[C@@H]1O | 4.13% | –
2 | O=c1[nH]ccc2c(O)cccc12 | – | 29.9 µM (active)
3 | COc1cc(/C=C(\C#N)C(=O)Nc2nnc(C(F)(F)F)s2)ccc1OCc1ccc(C(F)(F)F)cc1C(F)(F)F | – | 2.12 µM (active)
4 | CNC(=O)c1cc2c(cn1)[nH]c1ccccc12 | – | 26.7 µM (active)
5 | CNCCc1cnc(CCC(c2ccccc2)c2ccccc2)[nH]1 | 23.7% | –
6 | CC(=O)/C(C)=N/O | 10.9% | –
7 | c1ccc(CN2CCC3(CCCc4ccccc43)CC2)cc1 | -12.8% | –
8 | CC(O)C(O)[C@H]1CNc2nc(N)[nH]c(=O)c2N1 (stereo not given in full) | – | 26.7 µM (active)
9 | CCCCCC[C@@H]([C@@H](C)O)n1cnc2c(N)ncnc21 | -0.259% | –
10 | OC1(c2ccc(Cl)cc2)CCN(Cc2c[nH]c3ccccc23)CC1 | 14.3% | –
11 | CC(C)[C@H](NC(=O)OCc1ccccc1)C(=O)N[C@H](C=O)Cc1ccccc1 (Cbz-Val-Phe-aldehyde) | 6.55% | –
12 | C/C(=C\c1ccc(C(=O)O)cc1)c1ccc2c(c1)C(C)(C)CCC2(C)C | – | 10.6 µM (active)
13 | C[C@](Cc1ccc(O)c(O)c1)(NN)C(=O)O | -3.33% | –
14 | CCCCOc1cc(CC2CNC(=O)N2)ccc1OC (stereo not given) | -3.84% | –
15 | CSC(=N)N | -0.812% | –
16 | Cn1c(=O)c2[nH]c(-c3ccc(S(=O)(=O)O)cc3)nc2n(C)c1=O | 4080% | –
17 | CN(C)S(=O)(=O)c1ccc2c(c1)/C(=C/c1cc3c([nH]1)CCCC3)C(=O)N2 | -7.99% | –
18 | N[C@@H](Cc1ccc(F)cc1)C(=O)O | -11.7% | –
19 | CCCCCCCCCC[Si](C)(C)CCC(=O)NC(Cc1ccc(C)cc1)c1ccccc1 (stereo not given) | -5.2% | –
20 | COc1cc2c(CCNC(C)=O)c[nH]c2cc1O | – | 26.7 µM (active)

Row | SMILES | activity change, negative = inhibition | Potency
21 | CCCN(CCc1ccccc1)C1CCc2c(O)cccc2C1 (stereo not given) | -10.5% | –
22 | OC[C@H]1O[C@@H](n2cnc3cncnc32)[C@H](O)[C@@H]1O | 1.99% | –
23 | O=C(N[C@@H](Cc1ccccc1)C(=O)CCl)OCc1ccccc1 | 8.24% | –
24 | NC/C=C\C(=O)O | -3.46% | –
25 | CC(C)Cn1c(=O)n(C)c(=O)c2[nH]cnc21 | 5.89% | –
26 | CCCCCCC/C=C\CCCCCCCCC(=O)O | – | 21.2 µM (active)
27 | N[C@@H](CS(=O)O)C(=O)O | 5.71% | –
28 | Nc1nc2c(nc(Br)n2C2OC3COP(=O)(O)O[C@@H]3C2O)c(=O)[nH]1 (stereo not given in full) | 3.95% | –
29 | Cc1cccc(C2CN(C)CCc3c2cc(O)c(O)c3Cl)c1 (stereo not given) | -9.83% | –
30 | Nc1ccc(N2C(=O)c3ccccc3C2=O)c(Cl)c1 | -1.58% | –
31 | NC(=Nc1ccccc1)NC(=O)c1nc(Cl)c(N)nc1N | – | 26.7 µM (active)
32 | NCCC1CCCC(CCN)N1 (stereo not given) | -2.43% | –
33 | N=S(=O)(O)Cc1noc2ccccc12 | 4.02% | –
34 | CCCn1c(=O)c2[nH]c(C3CCCC3)nc2n(CCC)c1=O | 2.69% | –
35 | Nc1ccc(-c2nc3ccc(-c4nc5ccc(N)cc5[nH]4)cc3[nH]2)cc1 | – | 26.7 µM (active)
36 | NOCC(=O)O | 4.75% | –
37 | Nc1ncnc2c1nc(Sc1ccc(Cl)cc1)n2[C@H]1OC2COP(=O)(O)O[C@@H]2C1O (stereo not given in full) | 4.44% | –
38 | O=[N+]([O-])c1cccc2cn[nH]c12 | -0.115% | –
39 | O=c1cc(-c2ccccc2F)[nH]c2cc3c(cc12)OCO3 | – | 26.7 µM (active)
40 | Cn1c(=O)[nH]c2ncn(C)c2c1=O | 3.49% | –
